Results taken from PubChem BioAssay (NCATS).
Several values for one entry are separate records, joined by “and”; a condition that tells them apart may be missing. Equal entries are not always repeated. Records with an inconclusive call do not appear. Activity calls are given as the source filed them. Unless noted, calls follow the shape of the full dose curve.

Legend:
[1] = molecular target: Phospholipid hydroperoxide glutathione peroxidase GPX4 (Homo sapiens) (UniProt P36969); test: Primary qHTS Assay for Inhibitors of Recombinant Selenoprotein Glutathione Peroxidase 4 (GPX4) (AID 1845192; active = well fitted curve in the direction sought with a large enough effect; an effect the other way counts as inactive or inconclusive; also: nearly all actives have a fitted effect of over 65% in size; also: potency is read from the fitted curve at half-maximal effect)
Chain of Phospholipid hydroperoxide glutathione peroxidase GPX4 (Homo sapiens) (P36969 whole entry, looked up): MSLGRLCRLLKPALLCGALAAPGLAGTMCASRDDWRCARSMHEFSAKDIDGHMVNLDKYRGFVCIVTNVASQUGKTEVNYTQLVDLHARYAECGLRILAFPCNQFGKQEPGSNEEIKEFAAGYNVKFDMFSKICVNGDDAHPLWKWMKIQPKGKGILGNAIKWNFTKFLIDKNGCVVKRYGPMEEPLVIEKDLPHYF
Method in brief: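 NADPH consumption followed by fluorescence at 340/450 nm, t=0 and after 15 min at room temperature. Reaction started with cumene hydroperoxide (0.5 mM final) after 30 min compound–GPX4 preincubation; final 200 nM GPX4, 100 nM GR, 1 mM GSH, 0.5 mM NADPH.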

[2] = Cell Viability - HepG2 (AID 433); conditions: qHTS;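 also: potency is read from the fitted curve at half-maximal effect; cells exposed to compound for 40 hours; potency for ATP loss meaning cytotoxicity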
Method in brief: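 Read-out is luciferase-based quantitation of cellular ATP as a measure of viable HepG2 cells after 40 h treatment at 37 °C. Signal decrease is scaled between DMSO-only and 100 uM tamoxifen controls, with AC50 fitted by the Hill equation.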

[3] = Cell Viability - LYMP2-007 (AID 979; active = well fitted curve in the direction sought with a large enough effect; an effect the other way counts as inactive or inconclusive;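 also: cells exposed to compound for 24 h before reading; 0% = DMSO only and the negative end = 92 µM tetraoctylammonium bromide; nearly all actives have a fitted effect of over 60% in size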)
Method in brief: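 qHTS cytotoxicity: 2500 cells/well, 5 hr 37 C settle, compound 24 hr 37 C, CellTiter-Glo 30 min RT, luminescence. Decrease in ATP = toxicity. AC50 by standard Hill equation; tetraoctylammonium bromide positive control.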

[4] = molecular target: Estrogen receptor (Homo sapiens) (UniProt P03372); test: qHTS assay for small molecule agonists of estrogen receptor alpha signaling (AID 588514);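 also: 0% = vehicle only and 100% = reference agonist; nearly all actives have a fitted effect of over 70% in size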
Chain of Estrogen receptor (Homo sapiens) (P03372 whole entry, looked up): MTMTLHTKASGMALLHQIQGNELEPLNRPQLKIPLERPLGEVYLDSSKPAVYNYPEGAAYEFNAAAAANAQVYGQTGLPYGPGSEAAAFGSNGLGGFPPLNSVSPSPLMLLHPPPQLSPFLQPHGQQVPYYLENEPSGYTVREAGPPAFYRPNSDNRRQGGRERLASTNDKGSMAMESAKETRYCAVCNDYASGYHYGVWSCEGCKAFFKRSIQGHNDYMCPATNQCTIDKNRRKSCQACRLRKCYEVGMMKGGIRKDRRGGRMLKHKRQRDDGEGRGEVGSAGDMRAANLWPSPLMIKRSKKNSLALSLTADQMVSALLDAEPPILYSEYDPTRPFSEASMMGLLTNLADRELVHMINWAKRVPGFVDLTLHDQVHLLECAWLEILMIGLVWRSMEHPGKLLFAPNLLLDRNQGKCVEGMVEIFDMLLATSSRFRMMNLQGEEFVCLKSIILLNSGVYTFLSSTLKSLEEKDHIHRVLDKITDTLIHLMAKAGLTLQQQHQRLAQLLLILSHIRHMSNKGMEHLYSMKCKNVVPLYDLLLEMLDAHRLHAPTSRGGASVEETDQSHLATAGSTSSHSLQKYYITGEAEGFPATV
Method in brief: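 Read-out: CCF4 fluorescence from a beta-lactamase reporter in ER-alpha-UAS-bla HEK 293 cells after 18 hrs of compound exposure at 37 C. Normalized to 20 nM 17-beta-estradiol (100%) and DMSO (0%).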

[5] = molecular target: Glucocorticoid receptor (Homo sapiens) (UniProt P04150); test: qHTS assay for small molecule antagonists of glucocorticoid receptor signaling (AID 588533; active = well fitted inhibition curve with a large enough effect in the signal ratio, with a control signal flat, not every such curve was filed as active; the % refers to the signal ratio;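 also: cells stimulated with 2 nM dexamethasone as agonist; % is scaled to controls: 0 for no effect and ±100 for the full control effect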)
Chain of Glucocorticoid receptor (Homo sapiens) (P04150 whole entry, looked up): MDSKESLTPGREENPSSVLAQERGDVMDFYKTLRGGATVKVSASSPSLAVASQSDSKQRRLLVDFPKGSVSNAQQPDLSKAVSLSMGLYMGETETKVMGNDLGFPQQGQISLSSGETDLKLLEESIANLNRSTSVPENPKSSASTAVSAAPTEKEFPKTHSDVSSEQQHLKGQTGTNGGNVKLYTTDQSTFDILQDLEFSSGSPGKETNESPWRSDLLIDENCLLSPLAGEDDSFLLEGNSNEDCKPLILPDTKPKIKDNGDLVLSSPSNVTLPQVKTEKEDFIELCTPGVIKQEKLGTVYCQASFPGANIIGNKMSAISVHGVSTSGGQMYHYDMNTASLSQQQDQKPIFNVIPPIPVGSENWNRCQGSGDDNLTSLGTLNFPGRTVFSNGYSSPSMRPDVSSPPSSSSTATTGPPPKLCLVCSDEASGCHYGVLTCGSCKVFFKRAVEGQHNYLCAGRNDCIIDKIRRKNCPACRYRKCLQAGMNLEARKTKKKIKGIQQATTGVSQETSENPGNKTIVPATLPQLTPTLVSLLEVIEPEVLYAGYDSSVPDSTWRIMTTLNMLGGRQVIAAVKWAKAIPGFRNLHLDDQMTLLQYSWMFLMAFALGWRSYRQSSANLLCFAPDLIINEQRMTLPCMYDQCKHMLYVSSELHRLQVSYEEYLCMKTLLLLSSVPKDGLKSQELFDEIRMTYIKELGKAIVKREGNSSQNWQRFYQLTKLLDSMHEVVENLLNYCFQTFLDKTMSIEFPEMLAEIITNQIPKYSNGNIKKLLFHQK
Method in brief: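 Antagonist-mode qHTS: compound titrations added to GRE-bla HeLa cells, then dexamethasone 2 nM final; 18 h, 37 C. CCF4 FRET fluorescence normalized to dexamethasone and DMSO; IC50 from Hill fit.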

[6] = molecular target: Vitamin D3 receptor (Homo sapiens) (UniProt P11473); test: qHTS assay for small molecule antagonists of vitamin D receptor signaling (AID 588541);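 also: receptor activated by calcitriol during compound treatment; series mostly up to about 77 µM; % is scaled to controls: 0 for no effect and ±100 for the full control effect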
Chain of Vitamin D3 receptor (Homo sapiens) (P11473 whole entry, looked up): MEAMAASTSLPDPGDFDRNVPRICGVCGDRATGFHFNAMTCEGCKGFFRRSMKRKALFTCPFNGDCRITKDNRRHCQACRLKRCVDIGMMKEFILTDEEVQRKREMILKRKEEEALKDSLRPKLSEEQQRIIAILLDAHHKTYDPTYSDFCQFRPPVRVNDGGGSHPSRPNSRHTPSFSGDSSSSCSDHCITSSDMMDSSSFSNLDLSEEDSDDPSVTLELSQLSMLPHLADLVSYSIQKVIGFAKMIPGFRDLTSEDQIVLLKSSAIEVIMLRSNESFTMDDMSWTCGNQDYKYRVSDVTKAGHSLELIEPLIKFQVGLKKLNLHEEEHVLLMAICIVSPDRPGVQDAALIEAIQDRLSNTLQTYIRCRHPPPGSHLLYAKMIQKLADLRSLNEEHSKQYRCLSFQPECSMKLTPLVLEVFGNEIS
Method in brief: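 Antagonist-mode beta-lactamase reporter assay: HEK293T VDR-UAS-bla cells were exposed to titrated compound alongside 1-alpha,25-dihydroxyvitamin D3 at 3 nM final for 16 h. Values were normalized to the 50 nM agonist control and DMSO basal, with IC50 and efficacy from Hill equation fits.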

[7] = qHTS assay for small molecule agonists of the antioxidant response element (ARE) signaling pathway (AID 651741; active = well fitted activation curve with a large enough effect in the signal ratio; the % refers to the signal ratio; also: potency is read from the fitted curve at half-maximal effect; as to activation: % of control where 0% means no effect)
Method in brief: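 Agonist activity is measured as ARE-driven beta-lactamase expression in a stable HepG2 reporter line, using 16 h compound treatment at 37 C and a FRET substrate fluorescence readout after 2 h.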

[8] = molecular target: Nuclear receptor ROR-gamma (Homo sapiens) (UniProt P51449); test: qHTS assay for small molecule antagonists of the retinoid-related orphan receptor gamma (ROR-gamma) signaling pathway (AID 651802; active = well fitted curve in the direction sought with a large enough effect; an effect the other way counts as inactive or inconclusive;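 also: CHO cells with doxycycline-induced ROR-gamma expression; luciferase reporter luminescence driven by ROR response element; series mostly up to about 92 µM; % is scaled to controls: 0 for no effect and ±100 for the full control effect; nearly all actives have a fitted effect of over 60% in size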)
Chain of Nuclear receptor ROR-gamma (Homo sapiens) (P51449 whole entry, looked up): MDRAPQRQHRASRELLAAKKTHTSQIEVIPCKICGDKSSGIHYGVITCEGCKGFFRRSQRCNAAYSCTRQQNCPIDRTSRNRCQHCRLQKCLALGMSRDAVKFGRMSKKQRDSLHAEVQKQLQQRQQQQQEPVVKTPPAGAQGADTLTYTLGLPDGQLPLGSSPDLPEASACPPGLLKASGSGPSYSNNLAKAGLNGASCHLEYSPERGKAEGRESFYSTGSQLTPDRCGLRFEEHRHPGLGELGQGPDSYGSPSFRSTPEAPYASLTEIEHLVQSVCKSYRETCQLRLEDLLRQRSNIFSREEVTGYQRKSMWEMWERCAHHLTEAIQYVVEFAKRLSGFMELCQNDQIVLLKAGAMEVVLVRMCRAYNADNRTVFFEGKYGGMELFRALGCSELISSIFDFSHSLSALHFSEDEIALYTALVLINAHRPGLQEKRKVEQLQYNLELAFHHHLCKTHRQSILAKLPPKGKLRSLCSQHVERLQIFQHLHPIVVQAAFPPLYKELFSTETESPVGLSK
Method in brief: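 Luciferase read-out: ONE-Glo luminescence after 30 min at room temperature, following 16hr doxycycline induction at 37C, 5% CO2 of CHO cells with TET-inducible ROR and RORE-LUC reporter; decreased luminescence = reduced reporter activity.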

[9] = qHTS assay for cell viability of the p53RE-bla HCT-116 cell line (AID 743292; active = well fitted curve in the direction sought with a large enough effect; an effect the other way counts as inactive or inconclusive; also: % is scaled to controls: 0 for no effect and ±100 for the full control effect; nearly all actives have a fitted effect of over 55% in size)
Method in brief: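 ATP-based luminescent viability (CellTiter-Glo, 30 min RT) after 16 h compound treatment at 37 C of p53RE-bla HCT-116 cells, seeded at 4,000 cells/well and rested 5 h before dosing.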

[10] = Cell Viability - MRC5 (AID 434); conditions: MRC5 lung fibroblast viability, qHTS;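 also: potency is read from the fitted curve at half-maximal effect; cells exposed to compound for 40 hours at 37 °C; potency reflects cytotoxicity seen as loss of intracellular ATP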
Method in brief: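 AC50 values come from Hill-equation fits of intracellular ATP loss, measured by CellTiter-Glo luminescence. Normal lung fibroblasts (MRC5) had 40 hr compound treatment at 37 C, normalized between DMSO and 100 uM tamoxifen.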

[11] = Cell Viability - LYMP2-008 (AID 980; active = well fitted curve in the direction sought with a large enough effect; an effect the other way counts as inactive or inconclusive;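 also: cells exposed to compound for 24 h at 37 °C; % is scaled to controls: 0 for no effect and ±100 for the full control effect; nearly all actives have a fitted effect of over 60% in size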)
Method in brief: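 Luminescent ATP read-out (CellTiter-Glo, 30 min RT) after 24 hr compound exposure at 37 C of human lymphoblastoid cells in complete medium. Decrease in ATP taken as cytotoxicity; AC50 derived by standard Hill fit of qHTS concentration-response data.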

[12] = molecular target: Bile acid receptor (Homo sapiens) (UniProt Q96RI1); test: qHTS assay for small molecule antagonists of farnesoid X receptor signaling (AID 588526); also: % is scaled to controls: 0 for no effect and ±100 for the full control effect
Chain of Bile acid receptor (Homo sapiens) (Q96RI1 whole entry, looked up): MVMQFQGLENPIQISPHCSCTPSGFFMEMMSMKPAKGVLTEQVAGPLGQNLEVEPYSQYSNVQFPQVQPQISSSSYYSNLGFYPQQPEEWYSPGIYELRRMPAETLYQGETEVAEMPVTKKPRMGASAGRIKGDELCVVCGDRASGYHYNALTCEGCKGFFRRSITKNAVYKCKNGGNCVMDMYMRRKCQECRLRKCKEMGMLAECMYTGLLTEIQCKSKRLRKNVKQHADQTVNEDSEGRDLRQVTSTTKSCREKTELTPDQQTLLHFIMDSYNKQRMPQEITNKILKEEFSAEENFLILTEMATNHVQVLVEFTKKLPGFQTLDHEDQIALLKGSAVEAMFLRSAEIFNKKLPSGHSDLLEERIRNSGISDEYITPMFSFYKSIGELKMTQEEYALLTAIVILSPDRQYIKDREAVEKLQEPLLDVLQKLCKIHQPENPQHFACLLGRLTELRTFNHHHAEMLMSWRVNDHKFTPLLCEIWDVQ
Method in brief: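 Beta-lactamase reporter antagonist mode: HEK293T FXR-UAS-bla cells, titrated compound, CDCA stimulation, 16 h 37 C, CCF4 dye 2 h RT. Data normalized to CDCA 50 uM and DMSO; Hill-fit IC50.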

[13] = molecular target: Peroxisome proliferator-activated receptor gamma (Homo sapiens) (UniProt P37231); test: qHTS assay for small molecule antagonists of peroxisome proliferator-activated receptor gamma signaling (AID 588537; active = well fitted inhibition curve with a large enough effect in the signal ratio, with a control signal flat, not every such curve was filed as active; the % refers to the signal ratio;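 also: reporter cells co-stimulated with 50 nM rosiglitazone agonist during compound treatment; % of control where 0% means no effect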)
Chain of Peroxisome proliferator-activated receptor gamma (Homo sapiens) (P37231 whole entry, looked up): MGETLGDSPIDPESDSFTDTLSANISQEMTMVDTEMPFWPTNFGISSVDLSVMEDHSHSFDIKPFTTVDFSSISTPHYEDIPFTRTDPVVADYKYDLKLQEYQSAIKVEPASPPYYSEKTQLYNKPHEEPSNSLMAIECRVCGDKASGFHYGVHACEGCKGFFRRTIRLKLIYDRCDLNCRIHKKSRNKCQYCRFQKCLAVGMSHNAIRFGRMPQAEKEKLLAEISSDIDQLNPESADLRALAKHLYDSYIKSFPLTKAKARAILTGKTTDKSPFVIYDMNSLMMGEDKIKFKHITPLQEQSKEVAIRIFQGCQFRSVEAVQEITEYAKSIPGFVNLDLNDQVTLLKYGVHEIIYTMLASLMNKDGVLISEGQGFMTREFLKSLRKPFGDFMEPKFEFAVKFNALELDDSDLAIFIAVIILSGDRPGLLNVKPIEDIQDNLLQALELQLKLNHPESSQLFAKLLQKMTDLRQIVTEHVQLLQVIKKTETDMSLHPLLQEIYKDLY
Method in brief: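 Cell-based beta-lactamase assay; GW9662 served as the antagonist control. Stimulation used rosiglitazone, final 50 nM, 16 h, 37 C.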

[14] = qHTS assay for small molecule activators of the nuclear factor-kappa B (NF-kB) signaling pathway (AID 651749; active = well fitted activation curve with a large enough effect in the signal ratio; the % refers to the signal ratio; also: series mostly up to about 77 µM; % of control where 0% means no effect); conditions: NF-kB-bla ME-180 cells, beta-lactamase FRET ratio, 16 h; stronger effect = higher value
Method in brief: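 FRET-based beta-lactamase detection in ME-180 cells reports NF-kB response-element-driven transcription following overnight (16 hr) compound treatment.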

[15] = Cellular Toxicity (caspase-3) Renal Proximal Tubule (AID 667; active = well fitted curve in the direction sought with a large enough effect; an effect the other way counts as inactive or inconclusive;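 also: cells exposed to compound for 16 hours at 37 °C before detection; 0% = DMSO basal and 100% = 10 µM staurosporine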)
Method in brief: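 AC50 derived by standard Hill fit of concentration-response data, normalized between DMSO basal and 10 uM staurosporine as 100% stimulation. Cells: primary rat kidney proximal tubule, 16 h treatment at 37 °C.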

[16] = MultiTox-Fluor Cytotoxicity Assay - LYMP1-001 - Dead Cells (AID 946; active = well fitted curve in the direction sought with a large enough effect; an effect the other way counts as inactive or inconclusive)
Method in brief: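 Cytotoxicity as increased dead-cell protease fluorescence (bis-AAF-R110, 485/520 nm), read 60 min after MultiTox-Fluor reagent. Human lymphoblastoid line exposed 16 h; Hill-fitted AC50, with DMSO as 0% and 15 uM tetraoctylammonium bromide as 100%.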

[17] = molecular target: Ubiquitin carboxyl-terminal hydrolase 1 (Homo sapiens) (UniProt O94782); test: Inhibitors of USP1/UAF1: Pilot qHTS (AID 504865; active = well fitted curve in the direction sought with a large enough effect; an effect the other way counts as inactive or inconclusive;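 also: rhodamine fluorescence freed from ubiquitin-rhodamine substrate followed over time; top concentration of the series differs between compounds; % is scaled to controls: 0 for no effect and ±100 for the full control effect; nearly all actives have a fitted effect of over 35% in size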)
Chain of Ubiquitin carboxyl-terminal hydrolase 1 (Homo sapiens) (O94782 whole entry, looked up): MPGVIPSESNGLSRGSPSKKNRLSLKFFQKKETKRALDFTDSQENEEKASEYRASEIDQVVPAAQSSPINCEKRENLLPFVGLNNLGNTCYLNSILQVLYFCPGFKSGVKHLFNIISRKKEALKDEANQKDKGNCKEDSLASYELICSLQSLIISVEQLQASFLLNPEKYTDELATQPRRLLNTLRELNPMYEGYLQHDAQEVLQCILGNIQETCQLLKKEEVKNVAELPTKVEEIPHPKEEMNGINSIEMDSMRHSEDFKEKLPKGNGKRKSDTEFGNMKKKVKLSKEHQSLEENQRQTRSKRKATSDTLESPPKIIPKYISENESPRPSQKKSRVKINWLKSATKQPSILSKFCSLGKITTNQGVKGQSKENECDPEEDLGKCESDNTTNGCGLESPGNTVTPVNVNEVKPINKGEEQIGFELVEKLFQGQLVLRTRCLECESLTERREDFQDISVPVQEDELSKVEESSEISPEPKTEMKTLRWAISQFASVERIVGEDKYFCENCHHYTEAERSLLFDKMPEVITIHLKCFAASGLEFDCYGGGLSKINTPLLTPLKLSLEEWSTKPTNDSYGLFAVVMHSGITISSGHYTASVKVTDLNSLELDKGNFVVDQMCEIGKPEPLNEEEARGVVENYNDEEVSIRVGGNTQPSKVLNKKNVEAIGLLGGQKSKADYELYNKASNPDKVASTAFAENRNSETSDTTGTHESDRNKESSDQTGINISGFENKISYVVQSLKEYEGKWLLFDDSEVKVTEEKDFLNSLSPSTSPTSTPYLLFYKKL
Method in brief: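 In 50mM HEPES pH 7.8 containing 0.5mM EDTA, 1mM TCEP, 0.1 mg/ml BSA and 0.01% Tween-20, 1nM USP1/UAF1 is exposed to compound for 15 min, then Ub-Rho (150nM final) is added and fluorescence is read over time.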

[18] = qHTS assay for small molecule antagonists of peroxisome proliferator-activated receptor delta signaling (AID 588535; active = well fitted inhibition curve with a large enough effect in the signal ratio, with a control signal flat, not every such curve was filed as active; the % refers to the signal ratio;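 as to max response: cells co-treated with a PPAR-delta agonist as stimulator during compound exposure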); conditions: HEK293T PPARd-UAS-bla, beta-lactamase FRET ratio, 18 h; 460 nm channel
Method in brief: (§1)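 Antagonist-mode qHTS using GeneBLAzer PPAR-delta-UAS-bla HEK293T cells; compound exposure 18 hrs at 37 C over a titration. Ratiometric CCF4 fluorescence at 460/530 nm; concentration-response points fitted to the Hill equation.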

[19] = molecular target: Peroxisome proliferator-activated receptor delta (Homo sapiens) (UniProt Q03181); test: as above
Chain of Peroxisome proliferator-activated receptor delta (Homo sapiens) (Q03181 whole entry, looked up): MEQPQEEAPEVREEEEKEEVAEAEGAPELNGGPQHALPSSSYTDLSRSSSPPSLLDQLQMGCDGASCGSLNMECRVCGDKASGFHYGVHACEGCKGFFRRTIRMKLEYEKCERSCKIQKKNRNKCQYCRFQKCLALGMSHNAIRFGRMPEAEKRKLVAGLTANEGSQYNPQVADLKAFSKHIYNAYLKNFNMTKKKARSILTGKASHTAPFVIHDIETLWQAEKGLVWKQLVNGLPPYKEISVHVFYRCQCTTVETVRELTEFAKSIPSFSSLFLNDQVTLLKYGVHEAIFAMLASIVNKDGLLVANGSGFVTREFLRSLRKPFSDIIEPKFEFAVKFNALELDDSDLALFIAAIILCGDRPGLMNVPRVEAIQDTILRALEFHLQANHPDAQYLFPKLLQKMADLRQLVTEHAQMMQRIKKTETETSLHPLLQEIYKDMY
Method in brief: as §1

[20] = qHTS assay to identify small molecules that stimulate interleukin-8 (IL-8) secretion (AID 651758; active = well fitted activation curve with a large enough effect in the signal ratio; the % refers to the signal ratio; also: 0% is about no effect)
Method in brief: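 Secreted IL-8 measured homogeneously by TR-FRET (two labelled anti-IL-8 antibodies, 1-3 h at room temperature) after a 16 h, 37 C compound treatment of THP-1 cells at 2000 cells/well.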

CN(CC(O)CO)C(=O)c1c(I)c(NC(=O)C(CO)CO)c(I)c(C(=O)N(C)CC(O)CO)c1I (stereo unspecified)
inactive: Potency [1]

COc1ccc2nc(N)sc2c1
inactive: Potency [2] > 92 µM | Potency [3] | Potency [4] | Potency [5] | outcome [6] | Potency [8] | Potency [9]
active: Potency [7] 54.5 µM

C=CCOC(=O)c1ccccc1C(=O)OCC=C
inactive: Potency [2] > 92 µM | Potency [10] > 92 µM | Potency [11] | Potency [4] | outcome [12] | outcome [13] | activation [14] -0.29% and -0.27% | Potency [8]

COc1c2ccoc2cc2oc(=O)ccc12
inactive: Potency [2] > 92 µM | Potency [10] > 92 µM | outcome [15] | Potency [16] | Potency [4] | outcome [13] | outcome [6] | Potency [8] | Potency [9]

CCCCCCCCCC(=O)OCCN1CCN(CC/C=C2/c3ccccc3Sc3ccc(Cl)cc32)CC1
active: Potency [1] 2.24 µM

O=NCc1ccc([N+](=O)[O-])o1
inactive: Potency [17] | Potency [1]

O=NO
inactive: Potency [2] > 92 µM | Potency [10] > 92 µM | outcome [15] | Potency [3] | Potency [19] | outcome [13] | outcome [6] | activation [14] -0.475% and 1.4% | Potency [20] | Potency [9]
3.13% and -3.55%: max response [18]

Nc1ccc(S(=O)(=O)O)cc1
inactive: Potency [2] > 92 µM | Potency [3] | Potency [4] | outcome [12] | outcome [6] | Potency [7] | activation [14] -0.239% and 0.0399% | Potency [9]

CN[C@@H]1[C@@H](O[C@H]2O[C@H](CO)[C@@H](N)[C@H](O)[C@H]2O)O[C@H]2C[C@@H](N)[C@H](O[C@H]3[C@H](O)[C@@H](O)[C@H](N)C[C@@H]3N)O[C@@H]2[C@@H]1O
inactive: Potency [1]

CCO[Si](CCCN)(OCC)OCC
6.45% and -7.95%: max response [18]
inactive: Potency [2] > 92 µM | Potency [16] | Potency [4] | outcome [12] | Potency [5] | Potency [19] | outcome [13] | outcome [6] | Potency [7] | activation [14] -0.737% and -1.24% | Potency [8]
